system: Lefty1; test: Lefty1 protein binding to printed compounds – biochemical, small-molecule microarray, 635/667 nm fluorescence, primary screen (AID 1139); conditions: fluorescence 635/667, higher = more signal

Row | SMILES | composite z-score
1 | CCOC(=O)C1=C[C@@H](CC)N(S(=O)(=O)c2ccc(C)cc2)[C@H]1c1ccccc1 | 0.0048
2 | Cc1ccc(S[C@]2(C(=O)NCc3ccccc3)CC(=O)N(Cc3ccccc3)[C@@H]2c2ccc(CO)cc2)cc1 | -1.33
3 | CC(C)c1ccc(NN2C(C(O)c3ccc(N(C)C)cc3)C=CC3C(=O)N(c4ccccc4)C(=O)C32)cc1 (stereo not drawn) | 0.273
4 | CS(=O)(=O)CCOC(=O)C1=CC(c2ccc(CO)cc2)=CC(C2CC2)N(Cc2cc3c(cc2Br)OCO3)C=C1C(=O)OCCS(C)(=O)=O (stereo not drawn) | 1.09
5 | O=C1O[C@@H](c2ccccc2)[C@@H](c2ccccc2)N2[C@@H](c3ccc(OCCO)cc3)[C@]3(C(=O)Nc4ccccc43)[C@@H](C(=O)Nc3nc4ccccc4s3)[C@H]12 | 1.28
6 | CN(C)CCCCNC(=O)[C@H]1C[C@H]2C(=O)N[C@@H](Cc3ccccc3)C(=O)N2[C@H]1c1ccc(O)cc1 | 1.31
7 | C=CCC(OC(C)=O)[C@@H]1[C@@H](N(Cc2ccc(-c3ccccc3)cc2)C(=O)Cc2ccc(F)cc2)c2cc(OCCCO)ccc2N1C(=O)c1ccc2ccccc2n1 (stereo partly drawn) | -0.192
8 | COC(=O)[C@@]1(Cc2ccccc2N=[N+]=[N-])COC(c2ccc(OCCCO)cc2)=N1 | -0.57

system: wheat germ agglutinin (Triticum aestivum), Alexa647-labelled; test: Alexa647-WGA lectin binding to printed small molecules – biochemical, small-molecule microarray, 635/667 nm fluorescence, artefact control for SMM control-protein annotation, profiling panel (AID 1140); conditions: WGA-A647 binding, 635 nm fluorescence, higher = more signal;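 also: score merges 667 nm feature emission with signal to noise over triplicate slides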

Row | SMILES | composite z-score
9 | CC(=O)Nc1cc(Br)ccc1C(=O)O | 0.625
10 | Cc1ccccc1C(O)C1C=CC2C(=O)N(C)C(=O)C2N1N1CCCCC1 (stereo not drawn) | 0.596
11 | [N-]=[N+]=NCc1ccccc1[C@@H]1OC(c2ccc(OCCCO)cc2)=N[C@]1(Cc1ccccc1)C(=O)N1CCCCC1 | 0.903
12 | COCC(=C=CC[C@H](O)c1ccc(OCCO)cc1)C[C@H](O)c1cc(Cl)cc(Cl)c1O | 0.0552
13 | COC(=O)[C@@]1(Cc2ccc(OC)cc2)[C@H]2c3cc(C(=O)N4CCCC4)n(Cc4ccccn4)c3C[C@H]2CN1C(=O)c1ccccc1 | 1.2
14 | COc1ccc([Si](C)(C)[C@@H]2[C@@H](CCn3cc([C@H](O)c4ccccc4)nn3)O[C@]3(C(=O)N(Cc4ccc(N5C(=O)c6cccc7cccc5c67)cc4)c4ccccc43)[C@H]2C)cc1 | -0.101
15 | O=C1O[C@@H](c2ccccc2)[C@@H](c2ccccc2)N2[C@@H](c3ccc(O)cc3)[C@]3(C(=O)Nc4ccc(C#CC5(O)CCCCCC5)cc43)[C@@H](C(=O)N3CCCCCCC3)[C@H]12 | 1.4
16 | O=C1[C@]2(CO)C=C(Br)[C@@H](C[C@@H]2c2ccccc2)[C@@]12CO2 | 0.492
17 | COCCOC(=O)N1C(=O)[C@@]2(c3cc(C#CCCO)ccc31)[C@H](c1ccccc1OCCO)N1[C@H](c3ccccc3)[C@H](c3ccccc3)OC(=O)[C@H]1[C@@H]2C(=O)N1CCN(c2ncccn2)CC1 | 0.789
18 | CC=CC(O)C1C=CC2C(=O)N(c3ccccc3)C(=O)C2N1Nc1ccc(C(C)C)cc1 (stereo not drawn) | 1.32
19 | CC(c1ccccc1)C(O)C1C=CC2C(=O)NC(=O)C2N1Nc1ccccn1 (stereo not drawn) | 0.528
20 | C=CCC(OC(C)=O)[C@@H]1[C@@H](N(Cc2ccc(-c3cccc(C(F)(F)F)c3)o2)C(=O)c2ccc(C)cc2)c2cc(OCCCO)ccc2N1C(=O)c1ccc(-c2ccccc2)cc1 (stereo partly drawn) | 0.639
21 | COc1ccc([Si](C)(C)[C@@H]2[C@@H](CC(=O)N3CCC[C@H]3CO)O[C@]3(C(=O)N(C)c4c(Br)cc(C)cc43)[C@H]2C)cc1 | 0.0832
22 | O=C1O[C@H](c2ccccc2)[C@H](c2ccccc2)N2[C@H]1[C@@H](C(=O)O)[C@]1(C(=O)Nc3ccc(C#CC4=CCCCC4)cc31)[C@H]2c1ccc(OCCO)cc1 | 1.1
23 | CCCNC(=O)[C@@]1(c2ccc([N+](=O)[O-])cc2)CC(=O)N(CC23CC4CC(CC(C4)C2)C3)[C@@H]1c1ccc(CO)cc1 | -0.109
24 | CC(C)C[C@@H]1NC(=O)[C@H]2C[C@@H](C(=O)NCCCCCCNC(=O)CS)[C@@H](c3cccc(OCCO)c3)N2C1=O | 0.96
25 | Cc1cc(C)c(C(O)C2C=CC3C(=O)N(C)C(=O)C3N2Nc2ccccc2)c(C)c1 (stereo not drawn) | 0.847
26 | O=C1OCCC=C[C@H]2OC34C=CCN(Cc5ccccc5)C(=O)[C@H]3N(CCCO)C(=O)[C@@H]4C12 (stereo partly drawn) | -0.194

Row | SMILES | composite z-score
27 | COCCOC(=O)N1C(=O)[C@@]2(c3cc(C#CCC(C(=O)OC)C(=O)OC)ccc31)[C@H](c1ccc(O)cc1)N1[C@H](c3ccccc3)[C@H](c3ccccc3)OC(=O)[C@H]1[C@@H]2C(N)=O | 0.252
28 | COCCOC(=O)N1C(=O)[C@@]2(c3cc(C#CCC(C(=O)OC)C(=O)OC)ccc31)[C@H](c1ccccc1OCCO)N1[C@H](c3ccccc3)[C@H](c3ccccc3)OC(=O)[C@H]1[C@@H]2C(N)=O | 1.1
29 | C=CCNC(=O)[C@H]1[C@@H]2C(=O)O[C@@H](c3ccccc3)[C@@H](c3ccccc3)N2[C@@H](c2ccc(O)cc2)[C@]12C(=O)N(C(=O)OCCOC)c1ccc(C#CCCO)cc12 | -0.163
30 | CC(C)CNC(=O)[C@@H]1c2ccccc2C(=O)N(Cc2cc(C(F)(F)F)cc(C(F)(F)F)c2)[C@H]1c1ccc(CO)cc1 | 0.204
31 | O=C(CS)NCCCCCCNC(=O)[C@@H]1C[C@@H]2C(=O)N3CCC[C@H]3C(=O)N2[C@@H]1c1ccc(O)cc1 | -0.462
32 | CCCCCCc1nc(CCCc2cc3c(c(CCCCCC)n2)[Si](C(C)C)(C(C)C)OC3)cc2c1[Si](C(C)C)(C(C)C)OC2 | -0.973
33 | O=C1O[C@H](c2ccccc2)[C@H](c2ccccc2)N2[C@H]1[C@@H](C(=O)NC[C@H](O)c1ccccc1)[C@]1(C(=O)Nc3ccc(C#CCCO)cc31)[C@H]2c1ccc(O)cc1 | -1.09
34 | C=C[C@@H](COC(C)=O)N(Cc1ccccc1[N+](=O)[O-])S(=O)(=O)c1ccc(Br)cc1 | 0.567
35 | O=C1N(CCS(=O)(=O)c2ccccc2)Cc2ccccc2C[C@]12N=C(c1ccc(OCCCO)cc1)O[C@@H]2c1ccccc1 | 1.13
36 | CCOC(=O)C1=C[C@@H](CC)N(S(=O)(=O)c2ccc(C)cc2)[C@H]1c1ccccc1 | 0.749
37 | Cc1ccc(S[C@]2(C(=O)NCc3ccccc3)CC(=O)N(Cc3ccccc3)[C@@H]2c2ccc(CO)cc2)cc1 | -0.425
38 | CC(C)c1ccc(NN2C(C(O)c3ccc(N(C)C)cc3)C=CC3C(=O)N(c4ccccc4)C(=O)C32)cc1 (stereo not drawn) | 0.923
39 | CS(=O)(=O)CCOC(=O)C1=CC(c2ccc(CO)cc2)=CC(C2CC2)N(Cc2cc3c(cc2Br)OCO3)C=C1C(=O)OCCS(C)(=O)=O (stereo not drawn) | 0.953
40 | O=C1O[C@@H](c2ccccc2)[C@@H](c2ccccc2)N2[C@@H](c3ccc(OCCO)cc3)[C@]3(C(=O)Nc4ccccc43)[C@@H](C(=O)Nc3nc4ccccc4s3)[C@H]12 | 0.958
41 | CN(C)CCCCNC(=O)[C@H]1C[C@H]2C(=O)N[C@@H](Cc3ccccc3)C(=O)N2[C@H]1c1ccc(O)cc1 | 1.2
42 | C=CCC(OC(C)=O)[C@@H]1[C@@H](N(Cc2ccc(-c3ccccc3)cc2)C(=O)Cc2ccc(F)cc2)c2cc(OCCCO)ccc2N1C(=O)c1ccc2ccccc2n1 (stereo partly drawn) | 0.216
43 | COC(=O)[C@@]1(Cc2ccccc2N=[N+]=[N-])COC(c2ccc(OCCCO)cc2)=N1 | 0.439

Source: PubChem BioAssay
